Records with an inconclusive call do not appear. A number with no mark means an inactive call. Activity calls are given as the source filed them. The call rests on the fitted dose curve; in most records, active means well fitted cell-killing curve with a large enough effect in the repeat runs; inconclusive means weak or mixed curves, or effect the other way; inactive means flat fitted curve, though single readings scatter.
test: cAMP Responsive Elements (CRE) small molecule agonists, cell-based qHTS assay: qHTS cell viability counter screen (AID 2060914); settings: CRE-bla HEK293T viability, CellTiter-Glo luminescence, 5 h; series mostly up to 92.4 µM; activity change, negative = cytotoxicity: at the top concentration; further: nearly all actives have a fitted effect of over 50% in size
How it was run: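 In the same wells as the reporter read, viability of CRE-bla HEK 293T cells was quantified by CellTiter-Glo luminescence after a 3 h compound exposure.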
On the % scale 0 is the no-effect control and ±100 the full control effect.

Structure (SMILES)	activity change, negative = cytotoxicity	Potency
N#C/C=C/c1ccccc1	0.828%	
CCCN(CCC)CCc1c[nH]c2ccccc12	-2.15%	
Clc1cccc(SC2CCNCC2)n1	16.2% [at 42.5 µM]	
CCCOC(=O)c1ccccc1C(=O)OCCC		inactive
CCCCC(CC)COC(=O)c1c(Br)c(Br)c(Br)c(Br)c1C(=O)OCC(CC)CCCC (stereo not drawn)	8.32% [at 42.5 µM]	
CC(C)N(Cc1ccccc1)C(=O)C(C)(C)C	1.05%	
Cc1ccc(N)c(C)c1		inactive
O=[N+]([O-])c1ccc2ccc3cccc4ccc1c2c34	7.75%	
Oc1cccc2cccnc12		inactive
Cc1ccc(CCl)cc1	9.08%	
Oc1ccc([C@H]2CNCc3c2ccc(O)c3O)cc1O	5.24% [at 42.5 µM]	
C/C(=C\c1ccccc1)[N+](=O)[O-]	16.1%	
CCOP(=S)(OCC)SCSC(C)(C)C		inactive
c1ccc2c(c1)oc1ccccc12		inactive
O=CC(Br)(Br)Br	26%	
CCOP(=S)(OCC)SCCS(=O)(=O)CC	-10.5%	
CC(C)(OO)c1ccccc1	1.37%	
CC(C)CC(C)Nc1ccc(Nc2ccccc2)cc1 (stereo not drawn)	-25.5%	
